The record followed here is PubChem BioAssay (EPA / NIEHS).

“And” between values parts separate entries of the source, which are not always exact repeats. Equal values may be shown once. Results filed as inconclusive are left out. The source holds several records for some structures; these can differ, active in one and inactive in another. The source made the active and inactive calls. Rule for the calls: active = hit-call score of the fitted dose curve at least 0.9, where 1 is the maximum; inconclusive = response in the unintended direction; inactive = score below 0.9.

In general, AC50 refers to the concentration at which the activity in the assay is half-maximal.

For experiment [1], the target named is human Protein Tyrosine Phosphatase Receptor Type F (PTPRF), PTPRF (gene 5792) (UniProt P10586). Description: NVS_ENZ_hPTPRF: NovaScreen (NVS) Enzymatic Assay for human Protein Tyrosine Phosphatase Receptor Type F (PTPRF) (AID 2283213). An outline of the steps: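 Cell-free fluorescence enzyme assay with recombinant protein and substrate; product separated by electrophoretic mobility shift. Read 1 h after dosing, single 25 uM duplicate screen, then concentration-response up to 50 uM; loss of signal vs DMSO.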

Experiment [2] concerns the target human Sirtuin 2 (SIRT2), SIRT2 (gene 22933) (UniProt Q8IXJ6). The experiment in a line: NVS_ENZ_hSIRT2: NovaScreen (NVS) Enzymatic Assay for human Sirtuin 2 (SIRT2) (AID 2283217). An outline of the steps: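 Single-point duplicate screen at 25 uM, then concentration-response (max 50 uM) for chemicals passing threshold. Enzyme activity of recombinant human SIRT2 measured after 1 hr by fluorescence with mobility-shift separation of product; DMSO baseline.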

The target of experiment [3] is human Protein Tyrosine Phosphatase Receptor Type B (PTPRB), PTPRB (gene 5787) (UniProt P23467). The experiment in a line: NVS_ENZ_hPTPRB: NovaScreen (NVS) Enzymatic Assay for human Protein Tyrosine Phosphatase Receptor Type B (PTPRB) (AID 2283211). As to the method:
(§1) NVS_ENZ_hPTPRB is a biochemical, single-readout assay that uses extracted gene-proteins in a cell-free assay. Measurements were taken 1 hour after chemical dosing in a 384-well plate.NVS_ENZ_hPTPRB is one of one assay component(s) measured or calculated from the NVS_ENZ_hPTPRB assay. It is designed to make measurements of enzyme activity, a form of enzyme reporter, as detected with fluorescence intensity signals by Fluorescence and electrophoretic mobility shift technology.Data from the assay component NVS_ENZ_hPTPRB was analyzed into 1 assay endpoint. This assay endpoint, NVS_ENZ_hPTPRB, was analyzed in the positive analysis fitting direction relative to DMSO as the negative control and baseline of activity. Using a type of enzyme reporter, loss-of-signal activity can be used to understand changes in the enzymatic activity as they relate to the gene PTPRB. Furthermore, this assay endpoint can be referred to as a primary readout, because this assay has produced multiple assay endpoints where this one serves a enzymatic activity function. To generalize the intended target to other relatable targets, this assay endpoint is annotated to the phosphatase intended target family, where the subfamily is receptor tyrosine phosphatase.
(§2) Binding assays used specific radioligands (tritiated, iodinated) with non-radioactive competitive displacement ligands in agonist or antagonist protocols (as indicated) and various reference compounds and inhibitors to titrate specific binding to receptors and transporters. Most enzyme assays (CYPs, kinases, phosphatases, proteases, HDACs) used recombinant protein and specific substrates (fluorescence mostly, some colorimetric and radioactive) and inhibitors, followed by a biochemical separation of substrate and product. All assays for the biochemical HTS were initially run in duplicate at a single concentration (10 uM for CYP450 assays and 25 uM for all others). […] Each assay was run with positive and negative controls, and concurrent controls on every plate. The follow-up (secondary) screen tested active chemical-pairs in concentration series, as well as a few additional assays not tested in the primary screen, some selected negative inactives, and several cases re-run in the concentration series for confirmatory purposes.

Experiment [4] has as its target human Rho Associated Coiled-coil Containing Protein Kinase 1 (ROCK1), ROCK1 (gene 6093) (UniProt Q13464). The experiment in a line: NVS_ENZ_hROCK1: NovaScreen (NVS) Enzymatic Assay for human Rho Associated Coiled-coil Containing Protein Kinase 1 (ROCK1) (AID 2283214). The gist of the method:
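Compounds first run in duplicate at 25 uM against recombinant human ROCK1, then followed in concentration series. Kinase activity was read 1 h post-dosing by fluorescence with mobility-shift separation, as signal loss relative to DMSO.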

The target of experiment [5] is human Sirtuin 1 (SIRT1), SIRT1 (gene 23411) (UniProt Q96EB6). The experiment in a line: NVS_ENZ_hSIRT1: NovaScreen (NVS) Enzymatic Assay for human Sirtuin 1 (SIRT1) (AID 2283219). An outline of the steps: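 Cell-free recombinant SIRT1 with a fluorescent substrate; substrate and product separated by electrophoretic mobility shift and read by fluorescence intensity, 1 h after dosing. Primary screen at 25 uM in duplicate; hits re-run in concentration-response up to 50 uM, relative to DMSO.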
human Sirtuin 1 (SIRT1), SIRT1 (gene 23411), sequence (Q96EB6 whole entry, looked up): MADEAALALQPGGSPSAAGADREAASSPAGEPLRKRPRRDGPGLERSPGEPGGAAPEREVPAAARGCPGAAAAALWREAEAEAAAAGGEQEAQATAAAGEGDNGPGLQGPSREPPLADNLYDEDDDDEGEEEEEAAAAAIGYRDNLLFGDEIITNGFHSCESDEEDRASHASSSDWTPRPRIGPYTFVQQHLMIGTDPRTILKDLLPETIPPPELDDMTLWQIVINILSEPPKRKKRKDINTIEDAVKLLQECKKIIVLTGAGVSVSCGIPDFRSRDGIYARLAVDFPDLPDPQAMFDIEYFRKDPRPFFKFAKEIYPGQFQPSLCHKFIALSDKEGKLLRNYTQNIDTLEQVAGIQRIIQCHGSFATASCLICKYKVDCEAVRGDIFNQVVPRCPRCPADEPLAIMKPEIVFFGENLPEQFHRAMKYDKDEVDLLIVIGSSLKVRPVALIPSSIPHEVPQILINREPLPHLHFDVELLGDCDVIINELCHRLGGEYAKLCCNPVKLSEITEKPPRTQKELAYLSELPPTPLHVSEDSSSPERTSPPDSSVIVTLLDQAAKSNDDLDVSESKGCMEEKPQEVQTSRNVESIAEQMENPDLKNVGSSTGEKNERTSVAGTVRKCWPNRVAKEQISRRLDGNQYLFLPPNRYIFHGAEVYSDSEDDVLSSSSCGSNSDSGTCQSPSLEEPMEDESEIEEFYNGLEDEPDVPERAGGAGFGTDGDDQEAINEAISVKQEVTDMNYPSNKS

The target in experiment [6] is human Tropomyosin Receptor Kinase A (TRKA), NTRK1 (gene 4914) (UniProt P04629). The experiment in a line: NVS_ENZ_hTrkA: NovaScreen (NVS) Enzymatic Assay for human Tropomyosin Receptor Kinase A (TRKA) (AID 2283224). An outline of the steps:
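Compounds were screened at 25 uM in duplicate, then concentration series to a 50 uM top for those meeting threshold (e.g. 30% inhibition). Enzyme was recombinant human TrkA, incubated 1 h. Product formation was quantified by fluorescence after mobility-shift separation.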

For experiment [7], the target named is human Vascular Endothelial Growth Factor Receptor 1 (VEGFR1), FLT1 (gene 2321) (UniProt P17948). The experiment in a line: NVS_ENZ_hVEGFR1: NovaScreen (NVS) Enzymatic Assay for human Vascular Endothelial Growth Factor Receptor 1 (VEGFR1) (AID 2283226). An outline of the steps:
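Kinase activity of recombinant human VEGFR1 was read by fluorescence after electrophoretic separation of product from substrate, 1 h post-dosing; initial duplicate single-point testing at 25 uM, followed by concentration-series follow-up, with DMSO as baseline.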

The target of experiment [8] is human Protein Tyrosine Phosphatase Receptor Type M (PTPRM), PTPRM (gene 5797) (UniProt P28827). The experiment in a line: NVS_ENZ_hPTPRM: NovaScreen (NVS) Enzymatic Assay for human Protein Tyrosine Phosphatase Receptor Type M (PTPRM) (AID 2283215). The protocol: as §1, with “NVS_ENZ_hPTPRM” for “NVS_ENZ_hPTPRB”, “1.33 hours” for “1 hour”, “plate.NVS_ENZ_hPTPRM” for “plate.NVS_ENZ_hPTPRB”, “NVS_ENZ_hPTPRM,” for “NVS_ENZ_hPTPRB,”, “PTPRM.” for “PTPRB.”
as §2

Experiment [9] deals with human Sirtuin 3 (SIRT3), SIRT3 (gene 23410) (UniProt Q9NTG7). The experiment in a line: NVS_ENZ_hSIRT3: NovaScreen (NVS) Enzymatic Assay for human Sirtuin 3 (SIRT3) (AID 2283222). An outline of the steps:
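Cell-free enzyme assay with recombinant protein and fluorescent substrate, product separated by electrophoretic mobility shift; read 1 hour after dosing. Screened in duplicate at 25 uM, then singleton concentration-response up to 50 uM; loss of signal versus DMSO.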

Experiment [10] concerns the target human SRC Proto-Oncogene, Non-receptor Tyrosine Kinase (SRC), SRC (gene 6714) (UniProt P12931). The experiment in a line: NVS_ENZ_hSRC: NovaScreen (NVS) Enzymatic Assay for human SRC Proto-Oncogene, Non-receptor Tyrosine Kinase (SRC) (AID 2283223). The gist of the method:
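Compounds passing 30% inhibition at 25 uM (duplicate) were titrated to a top concentration of 50 uM. Enzyme activity read by fluorescence with mobility-shift substrate/product separation after 1 h; DMSO baseline.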

human SRC Proto-Oncogene, Non-receptor Tyrosine Kinase (SRC), SRC (gene 6714), sequence (P12931 whole entry, looked up): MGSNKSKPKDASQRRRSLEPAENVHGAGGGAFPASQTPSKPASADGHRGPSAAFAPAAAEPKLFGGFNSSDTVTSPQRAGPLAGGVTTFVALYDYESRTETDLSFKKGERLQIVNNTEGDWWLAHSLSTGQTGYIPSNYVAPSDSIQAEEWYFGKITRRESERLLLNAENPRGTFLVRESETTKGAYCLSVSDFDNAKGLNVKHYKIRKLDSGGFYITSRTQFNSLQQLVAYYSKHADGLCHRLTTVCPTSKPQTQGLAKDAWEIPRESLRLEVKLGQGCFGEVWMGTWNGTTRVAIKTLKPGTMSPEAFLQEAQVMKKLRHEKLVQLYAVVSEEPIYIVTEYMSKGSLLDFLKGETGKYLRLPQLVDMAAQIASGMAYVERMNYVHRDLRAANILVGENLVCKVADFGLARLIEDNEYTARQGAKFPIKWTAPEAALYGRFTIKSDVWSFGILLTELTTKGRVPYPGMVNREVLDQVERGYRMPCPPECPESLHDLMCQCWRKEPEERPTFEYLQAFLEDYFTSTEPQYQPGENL
human Vascular Endothelial Growth Factor Receptor 1 (VEGFR1), FLT1 (gene 2321), sequence (P17948 whole entry, looked up): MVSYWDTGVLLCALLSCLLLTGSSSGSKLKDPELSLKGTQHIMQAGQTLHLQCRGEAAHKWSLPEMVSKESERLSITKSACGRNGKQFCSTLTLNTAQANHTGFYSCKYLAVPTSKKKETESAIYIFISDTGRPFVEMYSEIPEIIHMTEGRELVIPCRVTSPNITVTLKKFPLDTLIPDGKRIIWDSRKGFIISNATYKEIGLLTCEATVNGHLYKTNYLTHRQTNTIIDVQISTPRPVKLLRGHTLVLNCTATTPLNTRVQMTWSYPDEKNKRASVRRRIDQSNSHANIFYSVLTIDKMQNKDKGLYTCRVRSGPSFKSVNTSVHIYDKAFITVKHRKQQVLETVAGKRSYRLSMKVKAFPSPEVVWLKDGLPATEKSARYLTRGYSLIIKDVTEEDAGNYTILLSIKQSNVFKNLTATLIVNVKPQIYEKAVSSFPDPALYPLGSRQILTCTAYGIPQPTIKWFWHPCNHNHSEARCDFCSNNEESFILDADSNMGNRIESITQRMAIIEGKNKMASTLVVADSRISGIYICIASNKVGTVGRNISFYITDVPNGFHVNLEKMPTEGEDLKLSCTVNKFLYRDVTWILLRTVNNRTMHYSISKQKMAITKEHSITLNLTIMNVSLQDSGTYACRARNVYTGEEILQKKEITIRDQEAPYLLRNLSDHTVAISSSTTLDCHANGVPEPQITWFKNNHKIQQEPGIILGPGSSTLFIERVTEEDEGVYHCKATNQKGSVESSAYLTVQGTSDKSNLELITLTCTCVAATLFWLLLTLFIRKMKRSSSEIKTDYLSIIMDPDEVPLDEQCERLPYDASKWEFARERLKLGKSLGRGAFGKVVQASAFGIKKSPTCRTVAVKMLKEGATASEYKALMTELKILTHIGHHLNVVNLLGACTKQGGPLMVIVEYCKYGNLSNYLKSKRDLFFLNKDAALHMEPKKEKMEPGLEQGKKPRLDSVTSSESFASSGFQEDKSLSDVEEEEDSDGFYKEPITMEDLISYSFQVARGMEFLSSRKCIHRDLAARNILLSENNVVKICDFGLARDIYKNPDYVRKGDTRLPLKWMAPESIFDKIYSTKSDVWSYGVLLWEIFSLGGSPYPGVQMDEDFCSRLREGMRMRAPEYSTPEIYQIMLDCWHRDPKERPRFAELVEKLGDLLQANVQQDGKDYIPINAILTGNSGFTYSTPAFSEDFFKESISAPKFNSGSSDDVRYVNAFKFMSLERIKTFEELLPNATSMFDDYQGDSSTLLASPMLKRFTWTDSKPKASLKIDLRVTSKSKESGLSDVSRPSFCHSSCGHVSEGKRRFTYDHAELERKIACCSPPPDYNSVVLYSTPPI
human Sirtuin 2 (SIRT2), SIRT2 (gene 22933), sequence (Q8IXJ6 whole entry, looked up): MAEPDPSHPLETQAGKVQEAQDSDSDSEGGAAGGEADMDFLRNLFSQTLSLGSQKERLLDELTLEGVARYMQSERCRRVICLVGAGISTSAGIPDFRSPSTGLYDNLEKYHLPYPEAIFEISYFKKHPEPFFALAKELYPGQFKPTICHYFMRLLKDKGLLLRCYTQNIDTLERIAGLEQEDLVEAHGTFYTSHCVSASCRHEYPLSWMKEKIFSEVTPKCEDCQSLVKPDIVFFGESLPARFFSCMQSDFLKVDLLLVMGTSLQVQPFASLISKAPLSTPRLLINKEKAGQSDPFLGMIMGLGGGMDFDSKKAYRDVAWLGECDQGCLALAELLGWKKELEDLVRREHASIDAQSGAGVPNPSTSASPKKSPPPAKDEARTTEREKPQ
human Tropomyosin Receptor Kinase A (TRKA), NTRK1 (gene 4914), sequence (P04629 whole entry, looked up): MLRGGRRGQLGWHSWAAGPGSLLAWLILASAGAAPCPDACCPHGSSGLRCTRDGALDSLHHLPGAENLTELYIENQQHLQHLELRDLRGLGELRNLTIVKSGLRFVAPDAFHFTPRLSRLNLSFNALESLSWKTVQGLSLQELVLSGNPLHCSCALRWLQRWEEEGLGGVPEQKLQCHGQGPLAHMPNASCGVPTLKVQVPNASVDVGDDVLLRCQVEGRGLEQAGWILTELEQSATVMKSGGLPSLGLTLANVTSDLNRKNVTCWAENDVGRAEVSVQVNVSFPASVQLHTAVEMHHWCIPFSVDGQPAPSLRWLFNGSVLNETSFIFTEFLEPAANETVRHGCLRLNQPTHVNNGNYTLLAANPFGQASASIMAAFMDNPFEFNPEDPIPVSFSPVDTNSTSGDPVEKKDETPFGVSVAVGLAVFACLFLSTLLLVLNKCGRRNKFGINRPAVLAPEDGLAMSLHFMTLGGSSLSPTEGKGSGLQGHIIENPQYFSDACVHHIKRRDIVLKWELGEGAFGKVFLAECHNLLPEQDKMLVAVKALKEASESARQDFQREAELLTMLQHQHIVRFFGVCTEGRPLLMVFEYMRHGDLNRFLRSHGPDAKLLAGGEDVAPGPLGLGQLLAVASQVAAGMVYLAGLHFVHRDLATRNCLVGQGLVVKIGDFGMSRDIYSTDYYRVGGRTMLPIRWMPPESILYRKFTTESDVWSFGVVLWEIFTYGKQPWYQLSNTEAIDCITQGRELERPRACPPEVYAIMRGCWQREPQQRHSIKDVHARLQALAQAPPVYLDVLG
human Sirtuin 3 (SIRT3), SIRT3 (gene 23410), sequence (Q9NTG7 whole entry, looked up): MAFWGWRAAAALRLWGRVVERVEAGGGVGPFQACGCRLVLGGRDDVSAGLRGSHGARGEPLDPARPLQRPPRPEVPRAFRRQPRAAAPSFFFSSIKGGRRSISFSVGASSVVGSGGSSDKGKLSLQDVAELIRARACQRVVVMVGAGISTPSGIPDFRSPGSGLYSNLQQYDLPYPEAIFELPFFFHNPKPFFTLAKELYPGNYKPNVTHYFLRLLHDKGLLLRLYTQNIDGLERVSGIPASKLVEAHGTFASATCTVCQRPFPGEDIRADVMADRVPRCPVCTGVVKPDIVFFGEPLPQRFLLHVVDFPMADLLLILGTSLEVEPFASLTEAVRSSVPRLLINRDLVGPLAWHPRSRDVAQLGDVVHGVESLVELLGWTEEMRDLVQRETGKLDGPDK

For `CCCOC(=O)NCCCN(C)C`, the call in experiment [1] was inactive.
For `CC1(C)C(C=C(Cl)Cl)C1C(=O)OCc1cccc(Oc2ccccc2)c1` (stereo unspecified), the result in [2] was inactive.
In the case of `CC(C)(c1ccc(O)cc1)c1ccc(O)cc1`, the molecule was classed as inactive in experiment [3], in experiment [4], in experiment [5] and in experiment [7]. Further, in experiment [6], the half-maximal activity concentration (AC50) was 15.4 µM (active).
As to `Oc1ccc(C(c2ccc(O)cc2)C(Cl)(Cl)Cl)cc1`, the concentration at half-maximal activity (AC50) in experiment [8] is 46.5 µM (active); in experiment [2], 17 µM (active); in [9], 19.4 µM (active); in experiment [6] it was 15 µM (active).
`CSC(=O)c1cccc2nnsc12`: the call in [4] was inactive.
Regarding `S=C([S-])NCCNC(=S)[S-].[Mn+2]`, the AC50 is 465 nM (active) in experiment [3]; 6.35 µM (active) in experiment [1]; 8.13 µM (active) in experiment [8]; 14.1 µM (active) in experiment [2]; 15.4 µM (active) in experiment [5]; 7.6 µM (active) in experiment [9].
`O=C(c1ccc(O)cc1O)c1ccc(O)cc1O`: the AC50 was 15 µM (active) in experiment [10], 25 µM (active) in experiment [6] and 25 µM (active) in experiment [7].
For the molecule `c1ccc2[nH]c(-c3cscn3)nc2c1`, the AC50 in experiment [10] was 25 µM (active); in experiment [6], 8.41 µM (active).
Turning to `O=C(Nc1ccc([N+](=O)[O-])cc1Cl)c1cc(Cl)ccc1O`, in experiment [8], the molecule was called inactive.
On to `O=C(O)C1(C(=O)Nc2ccc(Cl)cc2Cl)CC1`, for which the molecule was classed as inactive in experiment [1]. In addition, the concentration at half-maximal activity (AC50) in experiment [8] was 12.4 µM (active).
Turning to `CCCN(CCC)c1c([N+](=O)[O-])cc(C(F)(F)F)c(N)c1[N+](=O)[O-]`, the call in experiment [8] was inactive.
As to `COC(=O)c1ccccc1S(=O)(=O)NC(=O)Nc1nc(OC(F)F)cc(OC(F)F)n1`, the call in experiment [3] was inactive.
Consider `S=C(S)NCCNC(=S)S.[Mn+2].[S-]C([S-])=NCCN=C([S-])[S-].[Zn+2]`, for which the half-maximal activity concentration (AC50) in experiment [3] was 22.4 nM (active) and 4.12 µM (active); in [1], 1.38 µM (active) and 1.98 µM (active); in [2], 4.58 µM (active); in [5], 3.63 µM (active) and 4.01 µM (active) and 3.03 µM (active); in experiment [9], 25 µM (active); in experiment [10], 1.47 µM (active). Moreover, the figures for the AC50 in experiment [6] and in experiment [7] were 22.1 µM (active) and 7.01 µM (active), respectively. For the same molecule, the call in experiment [1], in experiment [4], in [2], in experiment [9] and in experiment [7] was inactive.
As to `N#CSCSc1nc2ccccc2s1`, the outcome in [1] was inactive. The AC50 in [5] was 10.7 µM (active).
For `O=C(O)c1ccccc1`, the call in [2] was inactive.
Take `COCCO`: the call in [7] was inactive.
Consider `C=CCOC(Cn1ccnc1)c1ccc(Cl)cc1Cl` (stereo unspecified), for which the half-maximal activity concentration (AC50) in experiment [2] is 15.1 µM (active).
Take `CN(C)C(=O)Nc1ccc(Cl)c(Cl)c1`: the molecule was classed as inactive in experiment [1].
In the case of `CC(C)CCCCCCc1ccc(O)cc1`, the call in experiment [1], in experiment [4], in [8], in experiment [5] and in [6] was inactive.
As to `COc1nc(C)nc(NC(=O)NS(=O)(=O)c2ccccc2OCCCl)n1`, in experiment [8], the call was inactive.
As to `Cc1nn(C)c(Oc2ccccc2)c1C=NOCc1ccc(C(=O)OC(C)(C)C)cc1`, in experiment [2], the AC50 was 6.6 µM (active).
Turning to `CCCN(CCC)C(=O)SCC`, the outcome in experiment [3] was inactive.
Same read-out and setting: to `CCNc1nc(N)nc(Cl)n1` belongs “inactive”.
